Only a selection was taken, and hits are over-represented in it overall.
CBFb-RUNX1 inh = blocks binding between human CBF-beta and RUNX1. AID 1477. Q01196+Q13951. 230,000 tested, under 10 active. AlphaScreen CBFb-His/RUNX1-biotin binding, biochemical. Potency, µM (top dose mostly 59.8 µM), for the others: at the top dose activity, negative = inhibition, hits mostly inhibitors; further: % of control where 0% means no effect
Target sequence (Q01196 whole entry, looked up): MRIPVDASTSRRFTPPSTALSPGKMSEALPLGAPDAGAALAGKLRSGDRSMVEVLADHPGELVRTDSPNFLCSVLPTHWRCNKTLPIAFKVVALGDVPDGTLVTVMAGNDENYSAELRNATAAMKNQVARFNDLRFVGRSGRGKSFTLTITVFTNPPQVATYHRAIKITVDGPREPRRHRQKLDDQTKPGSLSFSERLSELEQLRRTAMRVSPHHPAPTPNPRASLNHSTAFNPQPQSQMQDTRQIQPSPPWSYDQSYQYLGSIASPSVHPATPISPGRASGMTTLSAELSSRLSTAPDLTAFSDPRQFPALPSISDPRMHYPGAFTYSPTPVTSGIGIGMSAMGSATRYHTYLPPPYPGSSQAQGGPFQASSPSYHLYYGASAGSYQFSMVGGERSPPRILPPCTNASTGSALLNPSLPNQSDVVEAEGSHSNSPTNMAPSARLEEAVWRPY
Target sequence (Q13951 whole entry, looked up): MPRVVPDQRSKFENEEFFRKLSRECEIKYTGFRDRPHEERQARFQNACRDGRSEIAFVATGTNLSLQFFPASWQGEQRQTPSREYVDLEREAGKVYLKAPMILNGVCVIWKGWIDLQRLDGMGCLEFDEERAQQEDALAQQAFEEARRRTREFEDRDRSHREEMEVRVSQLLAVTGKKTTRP
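CBFb-His/RUNX1-biotin, 30 nM each, preincubated 20 min RT; compound 15 min RT; Ni + streptavidin beads 50 ng each, 90 min RT; AlphaScreen read.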
GRP78 ERSR act = inducers of ER stress response in human glioma cells | U87-MG GRP78 promoter luciferase reporter, 16 h | Potency, µM, for the others: at the highest dose activation, most hits filed as activators | actives 0.02% (n = 420,000) | AID 602332; further: potency means the concentration at half of the fitted maximal effect; series mostly up to about 76 µM; % of control where 0% means no effect; nearly all actives have a fitted effect of over 35% in size
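Stably transfected U87-MG glioma cells carrying a GRP78-based luciferase sensor; 16 h compound incubation. Luminescence end-point read 10 min after Bright-Glo addition at room temperature.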
N370S GC mod = inhibits or activates N370S mutant glucocerebrosidase | actives 0.092% (n = 330,000) | P04062 | N370S GC spleen homogenate, 4MU-glucoside fluorescence | Potency, µM (doses to about 59.4 µM), for inactives: at the highest dose activity change, negative = inhibition, most hits filed as inhibitors | AID 2101;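 further: potency means the concentration at half of the fitted maximal effect; 0% = full enzyme activity and -100% = no enzyme basal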
a7 integrin act = activators of alpha7 integrin expression for muscular dystrophy; actives 0.064% (n = 350,000); Potency, µM (series often up to 38.3 µM), inactives show at the top dose activation, hits mostly activators; alpha7betagal myoblasts, beta-gal FDG fluorescence, 48 h;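 further: potency means the concentration at half of the fitted maximal effect; 100% = response of the positive control SU9516; nearly all actives have a fitted effect of over 60% in size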
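Alpha7betagal+/- myoblasts (passage 13) were plated 16-24 hr, then exposed to compounds (1:260 dilution of DMSO stock) for 48 hours at 37C. After MPER lysis, β-galactosidase reporter activity was read as FDG fluorescence (ex 480/em 540) after 30 minutes.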
Anesthetic bind = binds horse apoferritin like a general anesthetic; P02791; apoferritin/1-aminoanthracene competitive binding, fluorescence; Potency, µM (titrated, usually from 77.5 µM), for inactives: at the highest dose activity change, negative = displacement, usual class: inhibitors; actives 0.074% (n = 350,000); AID 485281; further: potency means the concentration at half of the fitted maximal effect; on the % scale 0 is the no-effect control and ±100 the full control effect; nearly all actives have a fitted effect of over 20% in size
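Horse-spleen apoferritin (10 uM) was mixed with 50% saturated 1-aminoanthracene in PBS, exposed to compounds for 10 min at room temperature, and read for fluorescence (ex 380 nm, em 535 nm). Competitive displacement was fitted with a four-parameter Hill equation.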
ClpP mod = qHTS Assay for Activators of ClpP | ATP-dependent Clp protease proteolytic subunit (Bacillus subtilis (strain 168)), P80244 | purified B. subtilis ClpP, FRET peptide cleavage, 20 min | Potency, µM (top dose mostly 57.5 µM), without a hit: at the top dose activity change, negative = active | actives 1.9% (n = 340,000); active means well fitted falling curve with a large enough effect; inconclusive means small, poorly fitted or top-dose-only effect; inactive means no such curve, though single readings can be large or run the other way; further: potency means the concentration at half of the fitted maximal effect; the source files actives as falling curves though it sought activators and does not explain the sign; nearly all actives have a fitted effect of over 65% in size
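FRET quenching reversal measured ClpP activation: 10 microg/mL B. subtilis ClpP at pH 8 with the FRET-FV decapeptide, read at 430 nm after 320 nm excitation. The 20-min minus 0-min signal was scaled between DMSO/no-enzyme wells and ADEP (5.8 microM final).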
Starred values were filed as active, the others as inactive; ? = inconclusive; · = no result given; [ ] = dose if it differs, or a comment. Unless noted, the call rests on the fitted dose curve; in most records, active means well fitted curve in the direction sought with a large enough effect; inconclusive means small, poorly fitted or top-dose-only effect, or another doubt; inactive means no such curve, though single readings can be large; an effect the other way counts as inactive or inconclusive.

SMILES	CBFb-RUNX1 inh	GRP78 ERSR act	N370S GC mod	a7 integrin act	Anesthetic bind	ClpP mod
CCCn1cc2c(c1-c1cccc(C)c1)c(=O)n(C)c(=O)n2C	1%	-4%	-13%	-2%	-5%	14µM*
Cc1ccc2cc(C#N)c(NCCNC(=O)C3CCC3)nc2c1C	2%	-4%	?	-1%	-8%	16µM*
Cc1nc2scc(C)n2c(=O)c1S(=O)(=O)NCc1ccccc1	·	-7%	2%	-6%	21%	4%
CCCCCn1c(=O)[nH]c2cc(C(=O)NCCCN3CCC(C)CC3)ccc2c1=O	5%	-2%	6%	0%	-13%	28µM*
N#Cc1nc(-c2ccco2)oc1N1CCOCC1	4%	0%	-2%	-11%[7.66 µM]	-8%	-11%
CCc1ccc(C(=O)Nc2cccc(-c3nc4cc(C(C)C)ccc4o3)c2)cc1	·	0%	·	·	-2%	25µM*
COCc1c(C(=O)N2CCN(c3ccccc3)CC2)cnn1-c1nccc(-c2ccco2)n1	·	-1%	·	·	·	·
COc1ccc(-c2cc(C(=O)N3CCN(c4ncccn4)CC3)c3ccccc3n2)cc1OC	·	-2%	·	15%	·	-14%
C=CCN1C(=O)c2ccc(C(=O)N(C)CC(=O)Nc3ccccc3C(F)(F)F)cc2C1=O	·	-3%	-1%	?	-6%	-8%
CCOC(=O)N1CCN(Cc2ccc3c(c2)CN(C(=O)c2cc(-c4ccccc4)no2)CCO3)CC1	·	-8%	·	·	·	·
O=C1c2ccccc2C(=O)N1CSc1nnc(Nc2ccccc2F)s1	0%	1%	2%	29%	-12%	28µM*
COc1ccc(-c2cc(C(F)(F)F)nc(SCCC(=O)NCc3ccccc3)n2)cc1	0%	-8%	17%	-25%	-18%	13µM*
COc1ccc(C2NC(=O)N(C)C3=C2C(=O)N(c2ccccc2)C3)cc1 (stereo not drawn)	·	3%	·	·	-11%	-17%
CN(C)c1ccc(-c2nc(-c3cccs3)c(-c3cccs3)[nH]2)cc1	·	-3%	·	·	48%	11µM*
COCCCNC(=O)CSc1nc2cc(C(=O)NCCOC)ccc2c(=O)n1Cc1ccc2c(c1)OCO2	·	-1%	0%	41%	-2%	0%
CCOc1ccc(S(=O)(=O)N2CC(=O)Nc3ccccc32)cc1	·	-2%	3%	-4%	4%	32µM*
O=C(c1cnn2c1NC(=C1CC1)C=C2C(F)F)N1CCc2ccccc21	·	-1%	·	·	·	1%
CC(NC(=O)c1cc(F)ccc1F)c1nnc2n1CCN(Cc1ccccc1O)CC2 (stereo not drawn)	·	0%	·	·	·	·
CCCn1cc(S(=O)(=O)c2ccccc2)c(=O)c2cc(F)c(N3CCCC3)cc21	·	-4%	·	·	-6%	-18%
CC1(C)CCC(c2ccc(Cl)cc2)=C(CN2CCN(c3ccc(C(=O)NS(=O)(=O)c4ccc(N[C@H](CCN5CCOCC5)CSc5ccccc5)c(S(=O)(=O)C(F)(F)F)c4)cc3)CC2)C1	·	?	·	·	·	-12%
COc1cccc(C2C3=C(CC(C)(C)CC3=O)Nc3n[nH]c(C)c32)c1 (stereo not drawn)	-7%	3%	-3%	-11%	0%	4%
COc1cccc(CNC(=O)c2c(OC)cc(=O)n3c2CCN(C(=O)C2=C(C)OCCO2)CC3)c1	·	18%	·	·	·	·
O=C(CSCc1ccc(Cl)c(Cl)c1)Nc1c[nH]c(=O)[nH]c1=O	6%	-4%	-5%	3%	-2%	13µM*
CCC(C)NCC(=O)Nc1ccc(-c2nc3cc(NC(=O)CNC(C)CC)ccc3o2)cc1 (stereo not drawn)	3%	-3%	0%	1%	-4%	13µM*
Nc1cc(C(=O)OCC(=O)NC(c2ccccc2)c2ccccc2)ccc1Cl	-1%	-5%	4%	12%	-7%	25µM*
SMILES	CBFb-RUNX1 inh	GRP78 ERSR act	N370S GC mod	a7 integrin act	Anesthetic bind	ClpP mod
Cc1ccc(NC(=O)c2cc3c(s2)CCCC3)cc1S(=O)(=O)Nc1ccccc1Cl	-7%	-2%	18%	-23%	5%	25µM*
O=[N+]([O-])c1ccc(NC(=S)N2CCN(c3ccc(F)cc3)CC2)cc1	-12%	-2%	10%	12%	-14%	18µM*
Cc1ccc(CNC(=O)c2nn(-c3ccc(Cl)cc3)nc2CO)cc1	·	-4%	·	·	-10%	25µM*
CSc1nnc(-c2cccn(Cc3ccccc3)c2=O)o1	-5%	-3%	?	5%	2%	·
CCOc1ccc(CCNC(=O)CCc2nc(-c3ccc(OC)cc3)no2)cc1OCC	3%	6%	-8%	8%	-4%	25µM*
Cc1ccc(Nc2nc(N)nc(CSc3nccn3C)n2)c(C)c1	3%	2%	6%	14%	-3%	4µM*
COc1ccc(-n2c(CCNC(=O)c3ccccc3C(F)(F)F)nnc2SC)cc1	·	-4%	·	·	·	·
c1csc(-c2nc3c4ccccc4c4ccccc4c3[nH]2)c1	14%	-2%	17%	18%	59%	40µM*
COc1ccc(CCNC(=O)c2cc(-c3ccc(C)c(C)c3O)n[nH]2)cc1OC	3%	0%	-1%	14%	-16%	-5%
Cc1cc(C(=O)Nc2ccccc2-c2nc(CNC(=O)c3ccc(F)cc3F)c(C)o2)c(C)o1	·	1%	·	·	·	·
Cc1cc2ccc(Cl)nc2nc1C	·	-2%	·	·	·	-4%
COc1ccccc1CNC(=O)c1ccccc1NS(C)(=O)=O	5%	-2%	?	18%[7.66 µM]	-4%	28µM*
Oc1ccc(Cl)cc1C=Nc1ccc2c3c(cccc13)CC2	3%	-1%	-5%	-17%	-4%	0%
COC(CNC(=O)c1c[nH]c2ccc(S(=O)(=O)N3CCOCC3)cc2c1=O)OC	·	-2%	3%	13%	5%	4%
C=C(c1nc2ccccc2s1)C1Cc2cccc3c2N(CCC3)C1 (stereo not drawn)	·	-9%	·	·	·	0%
CCOC(=O)c1c(-c2ccccc2)csc1NC(=O)/C(C#N)=C/c1ccc(O)c(OC)c1	2%	2%	6%	9%	-7%	28µM*
CCCCn1c(N)c(N(CC(C)C)C(=O)COC(=O)c2ccccc2NCCO)c(=O)[nH]c1=O	·	-1%	?	2%	·	16µM*
CC(C)(CO)NC(=O)c1cnn(-c2nccc(-c3ccc4c(c3)OCO4)n2)c1C1CC1	·	2%	·	·	·	·
COc1cccc(-c2c(-c3ccccc3OC)ncn2Cc2cccc(-c3ccccc3)c2)c1	·	·	·	·	·	28µM*
CCOC(=O)Cc1c(C)nc2c(-c3ccc(Cl)cc3)c[nH]n2c1=O	-4%	5%	4%	-26%	-10%	3.2µM*
COc1cc2[nH]c(=O)n(CCC(=O)NC3CCCC3)c(=O)c2cc1OC	2%	4%	-9%	9%	3%	28µM*
N#CC1(NC(=O)CSc2n[nH]c(-c3ccccc3)n2)CCCCC1	·	-3%	2%	1%	·	14µM*

Screens deposited in PubChem by National Center for Advancing Translational Sciences (NCATS).
